Laboratory results from PubChem BioAssay (NCATS).
Results filed as inconclusive are left out. Entries that show only a call come without a potency. Activity calls are given as the source filed them. Calls follow the shape of the dose curve; as a rule, active = well fitted curve in the direction sought with a large enough effect; inconclusive = small, poorly fitted or top-dose-only effect, or another doubt; inactive = no such curve, though single readings can be large; an effect the other way counts as inactive or inconclusive.

Tests used:
[1] = qHTS of pediatric cancer cell lines to identify multiple opportunities for drug repurposing: Primary screen for SK-N-MC cells (AID 1347093); also: potency is read from the fitted curve at half-maximal effect
How it was run: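 Metabolically active cells were quantified by ATP-dependent luminescence (CellTiter-Glo, 15 min at room temperature) following 48 h treatment. Cells had been plated at 500-1,000 per well and settled for 5 h beforehand.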

[2] = qHTS of pediatric cancer cell lines to identify multiple opportunities for drug repurposing: Primary screen for U-2 OS cells (AID 1347096); also: nearly all actives have a fitted effect of over 50% in size
How it was run: (§1)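 Cells (500-1,000/well) in growth media were settled 5 h at 37 degrees C, then given compounds for 48 h. Viability was read as CellTiter-Glo luminescence. Primary runs used MIPE at 11 points (0.78 nM-46 µM) and NPC at 8 points (0.59 nM-46 µM); follow-ups used 11 points.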

[3] = qHTS of pediatric cancer cell lines to identify multiple opportunities for drug repurposing: Primary screen for Saos-2 cells (AID 1347097); also: nearly all actives have a fitted effect of over 40% in size; also: potency is read from the fitted curve at half-maximal effect
How it was run: (§2)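 Quantitative HTS format: each compound titrated (MIPE 11 points from 0.78 nM, NPC 8 points from 0.59 nM) onto cells plated 5 hours earlier. After 48 h at 37 degrees C, CellTiter-Glo luminescence was recorded.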

[4] = qHTS of pediatric cancer cell lines to identify multiple opportunities for drug repurposing: Primary screen for LAN-5 cells (AID 1347100); also: potency is read from the fitted curve at half-maximal effect
How it was run: as §1

[5] = qHTS of pediatric cancer cell lines to identify multiple opportunities for drug repurposing: Primary screen for NB-EBc1 cells (AID 1347095); also: potency is read from the fitted curve at half-maximal effect
How it was run: as §2

[6] = qHTS of pediatric cancer cell lines to identify multiple opportunities for drug repurposing: Primary screen for SK-N-SH cells (AID 1347098); also: nearly all actives have a fitted effect of over 65% in size; also: potency is read from the fitted curve at half-maximal effect
How it was run: (§3)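 Cells (500-1,000/well) rested 5 h, then received compounds for 48 h; metabolically active cells were measured by CellTiter-Glo luminescence. Final concentrations spanned up to 46 µM (MIPE, 11-point) or 0.59 nM-46 µM (NPC, 8-point) in primary screens, 11-point in follow-ups.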

[7] = qHTS of pediatric cancer cell lines to identify multiple opportunities for drug repurposing: Primary screen for Rh18 cells (AID 1347102); also: nearly all actives have a fitted effect of over 65% in size
How it was run: as §1

[8] = qHTS of pediatric cancer cell lines to identify multiple opportunities for drug repurposing: Primary screen for NB1643 cells (AID 1347099); also: nearly all actives have a fitted effect of over 50% in size; also: potency is read from the fitted curve at half-maximal effect
How it was run: as §2

[9] = qHTS of pediatric cancer cell lines to identify multiple opportunities for drug repurposing: Primary screen for BT-12 cells (AID 1347101); also: nearly all actives have a fitted effect of over 25% in size
How it was run: as §3

[10] = qHTS of pediatric cancer cell lines to identify multiple opportunities for drug repurposing: Primary screen for BT-37 cells (AID 1347094); also: potency is read from the fitted curve at half-maximal effect
How it was run: as §2

Compound	Potency [1]	Potency [2]	Potency [3]	Potency [4]	Potency [5]	Potency [6]	Potency [7]	Potency [8]	Potency [9]	Potency [10]
O=C(N[C@@H](COc1ccc2[nH]c(=O)[nH]c2c1)c1ccccc1)c1cccn(Cc2ccc(F)c(F)c2)c1=O	18.7 µM (active)	inactive	18.7 µM (active)	inactive	–	–	–	–	–	–
C=CCC1=C(C)C(OC(=O)C2C(C=C(C)C)C2(C)C)CC1=O (stereo not given)	38.6 µM (active)	–	–	–	68.6 µM (active)	inactive	inactive	–	–	–
CCNC(=O)CC1N=C(c2ccc(Cl)cc2)c2cc(OC)ccc2-n2c(C)nnc21 (stereo not given)	2.96 µM (active)	inactive	–	10.5 µM (active)	20.9 µM (active)	15.2 µM (active)	–	14.8 µM (active)	–	–
O=C(NCC1CCOCC1)c1cnc(Nc2ccc(Cl)cc2Cl)nc1C(F)(F)F	3.32 µM (active)	inactive	–	–	–	6.07 µM (active)	inactive	9.35 µM (active)	–	–
CC(=Cc1csc(C)n1)[C@@H]1C[C@H]2O[C@]2(C)CCC[C@H](C)[C@@H](O)[C@@H](C)C(=O)C(C)(C)[C@@H](O)CC(=O)O1	0.001 µM (active)	inactive	0.001 µM (active)	0.001 µM (active)	0.0166 µM (active)	inactive	inactive	inactive	inactive	–
COc1ccc2c(c1)CN(C)CC2c1ccc(Cl)c(Cl)c1 (stereo not given)	18.7 µM (active)	inactive	18.7 µM (active)	20.9 µM (active)	–	–	inactive	–	–	–
CCCCCCCCCCCCCCCC[N+](C)(C)C	5.31 µM (active)	–	–	23.7 µM (active)	–	17.2 µM (active)	–	–	–	15.5 µM (active)
C[C@]12Cc3cn[nH]c3C[C@@H]1CC[C@@H]1[C@H]2CC[C@@]2(C)[C@H]1CC[C@]2(C)O	0.469 µM (active)	inactive	inactive	inactive	–	inactive	–	inactive	–	–
C[C@@H]1CC[C@H]2[C@@H](C)C(=O)O[C@@H]3O[C@@]4(C)CC[C@H]1[C@]32OO4	11.8 µM (active)	inactive	inactive	inactive	–	inactive	inactive	inactive	–	–
CC(O)=C(C#N)C(=O)Nc1cc(Br)ccc1Br	0.332 µM (active)	inactive	–	–	–	–	inactive	1.32 µM (active)	inactive	inactive
ClC1=C(Cl)[C@]2(Cl)[C@@H]3[C@@H]4C[C@@H]([C@H]5O[C@@H]45)[C@@H]3[C@@]1(Cl)C2(Cl)Cl	19.3 µM (active)	inactive	38.6 µM (active)	–	–	–	–	–	–	–
CC(C)(O)C(=O)Nc1ccc([N+](=O)[O-])c(C(F)(F)F)c1	0.935 µM (active)	inactive	inactive	–	inactive	24.1 µM (active)	inactive	5.9 µM (active)	–	–
C[C@]12CC[C@H](O)CC1=CC[C@H]1[C@H]3CCC(=O)[C@@]3(C)CC[C@@H]12	16.6 µM (active)	inactive	–	–	–	inactive	inactive	–	–	inactive
COc1ccc(C(=O)c2c(C)n(CCN3CCOCC3)c3cc(I)ccc23)cc1	1.48 µM (active)	–	18.7 µM (active)	–	20.9 µM (active)	–	–	14.8 µM (active)	–	–
